Measurements reported in PubChem BioAssay (NCATS).
Values joined by “and” are separate entries in the source; they are usually repeats but may differ in a detail not shown here. Equal values may be shown once. Results filed as inconclusive are left out. Active and inactive are the calls of the source. Unless noted, calls come from the whole dose curve; as a rule, active = well fitted curve in the direction sought with a large enough effect; inconclusive = small, poorly fitted or top-dose-only effect, or another doubt; inactive = no such curve, though single readings can be large; an effect the other way counts as inactive or inconclusive.

What was measured:
[1] = test system: Zika virus NS2B-NS3 protease (linked construct); assay: Primary screen NINDS Rhodamine qHTS for Zika virus inhibitors (AID 1347160); note: nearly all actives have a fitted effect of over 55% in size
In short: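 Kinetic fluorescence (Ex 480 nm, Em 540 nm) over 15 min with 1.5 microM Rhodamine110 peptide and 25 nM linked protease.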

[2] = biological target: Calcium and integrin-binding protein 1 (Homo sapiens) (UniProt Q99828); assay: Primary qHTS for Identification of Calcium Integrin Binding Protein 1 (CIB1) Competitor (AID 1508620);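 note: GST tagged CIB1 binding a fluorescein labelled alphaIIb integrin peptide tracer; top concentration of the series differs between compounds; % is set by controls: 0 for no effect and ±100 for the full control effect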
In short: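 Fluorescence polarization competition: GST-tagged CIB1 (1 uM final) preincubated with compound 15 min at room temperature, then FITC-labelled alphaIIb peptide (100 nM final) added. After 15 min at room temperature, polarization read at Ex 480/Em 540.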

[3] = Primary qHTS for inhibitors of nuclear receptor binding SET domain protein 2 (NSD2) in an RCH-ACV wild type WT cells (2C) (AID 1645877); note: nearly all actives have a fitted effect of over 70% in size; note: potency is the fitted concentration of half-maximal effect
[4] = biological target: Glutathione peroxidase 1 (Homo sapiens) (UniProt P07203); assay: Primary qHTS Assay for Inhibitors of Recombinant Selenoprotein Glutathione Peroxidase 1 (GPX1) (AID 1845191); note: nearly all actives have a fitted effect of over 65% in size
In short: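 GR-coupled assay: compounds preincubated 30 min at room temperature with GPX1, then reaction started with CHP; final 10 nM GPX1, 1 mM GSH, 0.5 mM CHP, 0.5 mM NADPH, 100 nM GR, 0.01% BSA, pH 7.5 Tris buffer. NADPH fluorescence (340/450 nm) read at 0 and 15 min.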

[5] = biological target: Phospholipid hydroperoxide glutathione peroxidase GPX4 (Homo sapiens) (UniProt P36969); assay: Primary qHTS Assay for Inhibitors of Recombinant Selenoprotein Glutathione Peroxidase 4 (GPX4) (AID 1845192); details: outcome: dose series up to 50 µM unless noted; note: nearly all actives have a fitted effect of over 65% in size
In short: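 GR-coupled assay: recombinant GPX4 preincubated 30 min with compound at room temperature; final 200 nM GPX4, 1 mM GSH, 0.5 mM cumene hydroperoxide, 0.5 mM NADPH, 100 nM GR, 0.01% BSA, pH 7.5 Tris. NADPH fluorescence (340/450 nm) read at 0 and 15 min.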

[6] = biological target: Luciferin 4-monooxygenase (Photinus pyralis) (UniProt P08659); assay: Primary firefly luciferase (FLuc) qHTS assay for identification of artifact compounds. (AID 1845220); note: nearly all actives have a fitted effect of over 60% in size
In short: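 Enzymatic FLuc inhibition assay: compounds pre-exposed to luciferin/ATP (10 uM each) for 15 min, then purified P. pyralis enzyme at 10 nM added. Read-out: luminescence at 5 min.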

[7] = Primary fluorescence-based thiol-reactive (MSTI) qHTS assay for identification of artifact compounds. (AID 1845221); note: nearly all actives have a fitted effect of over 65% in size; note: potency is the fitted concentration of half-maximal effect
In short: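 A multi-concentration qHTS design tested compounds against 4 uM MSTI, pH 7.4 phosphate-buffered saline. Plates were protected from light for 1 h at room temperature before imaging fluorescence.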

[8] = test system: Nanoluciferase (engineered Oplophorus gracilirostris luciferase); assay: Primary Nanoluciferase (NLuc) qHTS assay for identification of artifact compounds. (AID 1845222);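 note: NLuc secreted into diluted conditioned medium of S16 cells; 0% = DMSO and -100% = no enzyme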
In short: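 S16 cell supernatant NLuc, 1:55; cpds qHTS; 15 min RT dark; Nano-Glo substrate 1:100, 5 min; luminescence; Hill fit of % inhibition.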

[9] = Primary redox qHTS assay for identification of artifact compounds. (AID 1845223);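 note: 0% = DMSO and 100% = reference compound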
In short: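 Amplex Red (25 uM) and HRP (250 mU/mL) in HBSS, with compounds for 15 min, then 250 uM DTT for 30 min, room temperature, dark. Fluorescence 525/598 nm read; normalized to DMSO and 10 uM DA3003; Hill fit.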

[10] = test system: C33A; assay: Primary qHTS to identify gynecologic anti-cancer compounds using libraries of approved drugs and bioactive compounds (AID 1345084); details: Gynecologic cancer cell panel viability, ATPlite luminescence, 48 h; series mostly up to 57.5 µM; note: nearly all actives have a fitted effect of over 55% in size; note: potency is the fitted concentration of half-maximal effect
In short: (§1)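 ATP-based viability (ATPlite), 1,000 cells/well, 16 h pre-incubation, 48 h compound at 37 C, 5% CO2, 15 min RT before read.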

[11] = test system: CASKI; assay: as above; details: Gynecologic cancer cell panel viability, ATPlite luminescence, 48 h; series mostly up to 57.5 µM
In short: as §1

[12] = test system: Es-2; assay: as above; details: Gynecologic cancer cell panel viability, ATPlite luminescence, 48 h; series mostly up to 57.5 µM
In short: as §1

[13] = test system: HeLa; assay: as above; details: Gynecologic cancer cell panel viability, ATPlite luminescence, 48 h; series mostly up to 57.5 µM
In short: as §1

[14] = test system: Hek293T; assay: as above; details: Gynecologic cancer cell panel viability, ATPlite luminescence, 48 h, control line for the selectivity index; series mostly up to 57.5 µM
In short: as §1

[15] = test system: JEG-3; assay: as above; details: Gynecologic cancer cell panel viability, ATPlite luminescence, 48 h; series mostly up to 57.5 µM
In short: as §1

[16] = test system: OV90; assay: as above; details: Gynecologic cancer cell panel viability, ATPlite luminescence, 48 h; series mostly up to 57.5 µM
In short: as §1

[17] = test system: Tov-21-G; assay: as above; details: Gynecologic cancer cell panel viability, ATPlite luminescence, 48 h; series mostly up to 57.5 µM
In short: as §1

[18] = test system: Tov112D; assay: as above; details: Gynecologic cancer cell panel viability, ATPlite luminescence, 48 h; series mostly up to 57.5 µM
In short: as §1

[19] = Primary qHTS for inhibitors of nuclear receptor binding SET domain protein 2 (NSD2) in an isogenic RCH-ACV NSD2 p.E1099K mutant (9B) (AID 1645876); note: nearly all actives have a fitted effect of over 70% in size; note: potency is the fitted concentration of half-maximal effect
[20] = qHTS drug screen for cell cycle checkpoint inhibitors in PARPi-resistant BRCA-mutant ovarian cancer cell lines. (AID 1963452; calls by dose curve); details: PEO1/OlaR viability, CellTiter-Glo luminescence, 96 h, stronger effect = lower value
In short: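 PEO1, PEO4 and PEO1/OlaR ovarian cancer cells, 600 per well, exposed 96 h at 37C to a dilution series. Viability read by CellTiter-Glo luminescence, normalized to DMSO and empty wells; activity summarized as Z-AUC.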

[21] = measured here: PEO1 parental Z-AUC

Sequence of Phospholipid hydroperoxide glutathione peroxidase GPX4 (Homo sapiens) (P36969 whole entry, looked up): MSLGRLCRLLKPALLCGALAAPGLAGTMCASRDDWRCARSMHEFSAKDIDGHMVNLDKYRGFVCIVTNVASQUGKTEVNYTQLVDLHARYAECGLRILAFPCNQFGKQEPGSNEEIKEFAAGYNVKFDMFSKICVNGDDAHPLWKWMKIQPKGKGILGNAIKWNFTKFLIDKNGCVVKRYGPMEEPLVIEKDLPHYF
Sequence of Calcium and integrin-binding protein 1 (Homo sapiens) (Q99828 whole entry, looked up): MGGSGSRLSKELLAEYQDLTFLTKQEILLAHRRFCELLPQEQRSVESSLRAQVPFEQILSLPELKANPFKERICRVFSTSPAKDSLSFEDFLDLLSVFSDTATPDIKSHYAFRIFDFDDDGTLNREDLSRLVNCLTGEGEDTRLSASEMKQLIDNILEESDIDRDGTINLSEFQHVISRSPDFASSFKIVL
Sequence of Glutathione peroxidase 1 (Homo sapiens) (P07203 whole entry, looked up): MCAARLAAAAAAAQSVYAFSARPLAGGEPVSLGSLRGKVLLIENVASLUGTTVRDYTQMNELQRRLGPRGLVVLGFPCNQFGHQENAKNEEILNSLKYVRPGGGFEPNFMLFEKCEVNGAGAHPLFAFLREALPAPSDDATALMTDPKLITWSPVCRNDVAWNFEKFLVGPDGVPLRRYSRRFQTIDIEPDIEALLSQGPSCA

COc1ccc(C2(CNC(=O)[C@](C)(Cc3c[nH]c4ccccc34)NC(=O)Nc3ccc([N+](=O)[O-])cc3)CCCCC2)nc1
inactive: Potency [1] | outcome [2] | Potency [4] | Potency [5] | Potency [6] | Potency [7] | Potency [8] | Potency [9] | Potency [10] | Potency [11] | Potency [12] | Potency [13] | Potency [14] | Potency [15] | Potency [16] | Potency [17] | Potency [18]
active: Potency [3] 20.5 µM

CCCCc1nc(Cl)c(CO)n1Cc1ccc(-c2ccccc2-c2nnn[nH]2)cc1
inactive: Potency [1] | Potency [19] | Potency [3] | Potency [5] | Potency [6] | Potency [7] | Potency [9] | Potency [10] | Potency [11] | Potency [12] | Potency [13] | Potency [14] | Potency [15] | Potency [16] | Potency [17] | Potency [18]

COc1ccc(NS(=O)(=O)c2sc3ccc(Cl)cc3c2C)cc1N1CCNCC1
inactive: Potency [1] | outcome [2] | Potency [4] | Potency [5] | Potency [6] | Potency [8] | Potency [9] | Potency [10] | Potency [11] | Potency [12] | Potency [13] | Potency [14] | Potency [15] | Potency [16] | Potency [17] | Potency [18]
active: Potency [19] 20.5 µM | Potency [3] 12.9 µM

Cc1cc(N=Nc2ccc(S(=O)(=O)Nc3ccccn3)cc2)c(N)cc1O
active: Potency [19] 8.17 µM | Potency [3] 5.78 µM | Potency [7] 0.597 µM | Potency [13] 4.47 µM
inactive: Potency [1] | Potency [4] | Potency [9] | Potency [10] | Potency [15]

CCNC(=O)[C@@H]1CCCN1C(=O)[C@H](CCCN=C(N)N)NC(=O)[C@H](CC(C)C)NC(=O)[C@@H](CC(C)C)NC(=O)[C@H](Cc1ccc(O)cc1)NC(=O)[C@H](CO)NC(=O)[C@H](Cc1c[nH]c2ccccc12)NC(=O)[C@H](Cc1cnc[nH]1)NC(=O)[C@@H]1CCC(=O)N1
inactive: Potency [1] | outcome [2] | Potency [19] | Potency [3] | Potency [5] | Potency [6] | Potency [7] | Potency [8] | Potency [10] | Potency [11] | Potency [12] | Potency [13] | Potency [14] | Potency [15] | Potency [16] | Potency [17] | Potency [18]

CNCCN(C)Cc1cn[nH]c1-c1ccc(OC2CC(OCCC3CCOCC3)C2)cc1 (centres undefined)
inactive: outcome [2] | Potency [4] | Potency [5] | Z-AUC [20] -0.683
-1: Z-AUC [20, 21]
-0.979: Z-AUC ([20]; measured here: PEO4 Z-AUC)

CC[C@H](C)[C@H]1O[C@]2(CC[C@@H]1C)C[C@@H]1C[C@@H](C/C=C(\C)[C@@H](O[C@H]3C[C@H](OC)[C@@H](O[C@H]4C[C@H](OC)[C@@H](O)[C@H](C)O4)[C@H](C)O3)[C@@H](C)/C=C/C=C3\CO[C@@H]4[C@H](O)C(C)=C[C@@H](C(=O)O1)[C@]34O)O2
inactive: Potency [1] | outcome [2] | Potency [5] | Potency [6] | Potency [8] | Potency [9] | Potency [10] | Potency [11] | Potency [12] | Potency [13] | Potency [15] | Potency [16] | Potency [17] | Potency [18]
active: Potency [19] 20.5 µM | Potency [3] 9.16 µM

CO[C@@H]1[C@@H](O[C@H]2O[C@@H](C)[C@H](O[C@@H]3C[C@](C)(O)[C@H](O)[C@@H](C)O3)[C@@H](N(C)C)[C@@H]2O)[C@@H](CC=O)C[C@@H](C)[C@@H](O[C@H]2CC[C@H](N(C)C)[C@H](C)O2)/C=C/C=C/C[C@@H](C)OC(=O)C[C@H]1O
inactive: Potency [1] | outcome [2] | Potency [19] | Potency [4] | Potency [5] | Potency [6] | Potency [7] | Potency [8] | Potency [10] | Potency [11] | Potency [12] | Potency [13] | Potency [14] | Potency [15] | Potency [16] | Potency [17] | Potency [18]

Cc1cc(CS(=O)(=O)c2ccccc2)cc(OCc2ccc(CN3CCC[C@@H]3CO)cc2)c1
active: Potency [19] 12.9 µM and 16.6 µM | Potency [3] 18.3 µM and 14.8 µM | Potency [16] 25.1 µM
0.253: Z-AUC [20, 21]
inactive: Potency [1] | outcome [2] | Potency [4] | Potency [5] | Potency [6] | Potency [7] | Potency [8] | Potency [9] | Z-AUC [20] 0.153 | Potency [11] | Potency [12] | Potency [13]
0.0408: Z-AUC ([20]; measured here: PEO4 Z-AUC)

O=C(CC1NCCC[C@H]1O)Cn1cnc2cc(Br)c(Cl)cc2c1=O (some centres undefined)
inactive: Potency [1] | outcome [2] | Potency [19] | Potency [6] | Potency [8] | Potency [9] | Potency [10] | Potency [11] | Potency [12] | Potency [13] | Potency [14] | Potency [15] | Potency [16] | Potency [17] | Potency [18]
